Source: PubChem (The Scripps Research Institute Molecular Screening Center)
Sampled rows, rich in hits. Any-hit rate of the full collection: about 3.5%.
GPR151 activ = activates the human receptor GPR151; activation, % at 11.2 µM; AID 1508602; 650,000 compounds, 1% hits; Q8TDV0; PathHunter beta-arrestin GPR151 cells, luminescence; in the data active means activation above about 4.9%
FBW7 activator = activators of human E3 ligase FBW7; Q969H0; AlphaScreen FBW7–phospho-cyclin E peptide binding, activator screen; normalized activity (activation), % at 26.1 µM; 650,000 compounds, 0.13% hits; AID 1259310; in the data active means normalized activity above about 1.9%;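 further: purified mutant Fbw7 with reduced substrate affinity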
Target sequence (Q969H0 whole entry, looked up): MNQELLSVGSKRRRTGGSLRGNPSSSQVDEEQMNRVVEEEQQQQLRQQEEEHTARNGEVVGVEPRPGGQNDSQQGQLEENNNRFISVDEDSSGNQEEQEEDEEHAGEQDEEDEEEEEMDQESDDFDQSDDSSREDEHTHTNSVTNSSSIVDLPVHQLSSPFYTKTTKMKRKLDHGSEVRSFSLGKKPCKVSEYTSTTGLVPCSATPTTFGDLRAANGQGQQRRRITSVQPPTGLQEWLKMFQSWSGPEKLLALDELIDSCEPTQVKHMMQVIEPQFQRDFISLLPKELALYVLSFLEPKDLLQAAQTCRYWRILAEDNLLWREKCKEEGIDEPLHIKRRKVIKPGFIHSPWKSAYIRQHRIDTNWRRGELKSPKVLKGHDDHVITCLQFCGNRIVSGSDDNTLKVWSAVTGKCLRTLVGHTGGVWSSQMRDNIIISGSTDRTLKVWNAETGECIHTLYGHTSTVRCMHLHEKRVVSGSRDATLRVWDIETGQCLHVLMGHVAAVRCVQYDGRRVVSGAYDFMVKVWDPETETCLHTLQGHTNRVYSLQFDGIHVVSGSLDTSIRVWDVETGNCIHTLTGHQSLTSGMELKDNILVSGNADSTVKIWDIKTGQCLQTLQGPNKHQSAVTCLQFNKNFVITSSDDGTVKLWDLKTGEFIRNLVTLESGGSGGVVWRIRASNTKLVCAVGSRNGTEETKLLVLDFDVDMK
MITF primary = blocks human microphthalmia-associated transcription factor; inhibition, % at 2.6 µM; AlphaScreen MITF homodimerization, bead proximity signal; 650,000 compounds, 0.91% hits; in the data active means inhibition above about 50%
TEAD-YAP block = TEAD-YAP interaction inhibition; 640,000 compounds, 1.4% hits; AID 1259422; inhibition, % at 9.12 µM; HEK-TIYL cells, TEAD-Gal4/YAP UAS-luciferase luminescence; in the data active means inhibition above about 32%
GPR151 confirm = confirmation of human GPR151 activators; shares compounds with GPR151 activ; GPR151 PathHunter beta-arrestin cells, luminescence, 90 min; % of EA-reagent control over plate median; activation, % at 11.2 µM; 6,700 tested, under 10 active; AID 1508609;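 active means mean percent activation across replicates above the confirmation screen cutoff of 4.91%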
GPR119 counter = GPR119 activation, counter-screen for GPR151 activators. shares compounds with GPR151 activ. GPR119 PathHunter beta-arrestin cells, luminescence, 90 min; 0 = compound-well median, 100 = enzyme-acceptor control. activation, % at 11.2 µM. 6,700 compounds, 0.3% hits. AID 1508611;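 active means mean percent activation in the counterscreen above 29.09%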;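 further: counterscreen on off-target GPR119 to flag nonselective hits from the GPR151 activator screen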
Large screens that a line does not name were inactive (follow-up assays come after a bar, where shown).

Cc1cc2nc(N3CCCN(Cc4ccc(CO)o4)CC3)nc(C)c2cc1C	none
CC(C)(C)c1[nH]nc2c1C(c1ccsc1)C(C#N)=C(N)O2 (configuration not stated)	GPR151 activ 6.6 | GPR151 confirm inactive | GPR119 counter inactive
Cc1ccc(-c2csc3nnc(SCC(=O)N4CCOCC4)n23)cc1	GPR151 activ 5.0 | GPR151 confirm inactive | GPR119 counter inactive
COc1cccc(C(=O)Cn2cnc(-c3ccccc3)cc2=O)c1	none
Cc1ccc(C(=O)Nc2ccc(C(=O)N/N=C/c3cccc(C)n3)cc2)cc1	GPR151 activ 6.1 | GPR151 confirm inactive | GPR119 counter inactive
CC(=O)Nc1ccc(S(=O)(=O)Nc2ccccc2C(C)C)cc1	GPR151 activ 5.9 | GPR151 confirm inactive | GPR119 counter inactive
O=C(CN1CCN(C(=O)c2ccco2)CC1)NN(Cc1ccccc1)c1ccccc1	GPR151 activ 5.4 | GPR151 confirm inactive | GPR119 counter inactive
CCc1cc2c(SCC(=O)c3ccc(Cl)cc3)ncnc2s1	none
CC1=C(C(=O)OCc2ccccc2)C(c2ccc(-c3ccc(Cl)cc3)o2)C(C(=O)OCc2ccccc2)=C(C)N1	none
Cc1cc(C)cc(N=C2NC(=O)/C(=C/c3ccc(OCc4ccc(Br)cc4)cc3)S2)c1	GPR151 activ 5.7 | GPR151 confirm inactive | GPR119 counter inactive
O=C(Cc1cccs1)NCCCCCCNC(=O)Cc1cccs1	none
O=C(Nc1cc(Cl)cc(Cl)c1)c1ccccn1	none
COCCSc1nnc(-c2ccc([N+](=O)[O-])cc2)n1C	none
NC(=O)/C(=C/c1cccc([N+](=O)[O-])c1)NC(=O)c1cccc(Br)c1	none
CCOC(=O)c1ccc(NC(=O)CC2COc3ccccc3O2)cc1 (configuration not stated)	GPR151 activ 5.8 | GPR151 confirm inactive | GPR119 counter inactive
COc1cccc(C(=O)Nc2nc3ccc(SC)cc3s2)c1OC	GPR151 activ 5.0 | GPR151 confirm inactive | GPR119 counter inactive
COCCNC(=O)C1C2C=CC3(CN(Cc4ccc(C)cc4)C(=O)C13)O2 (configuration not stated)	GPR151 activ 14 | GPR151 confirm inactive | GPR119 counter inactive
O=C(CCCOc1ccccc1)NNC(=O)c1ccccc1	GPR151 activ 26 | GPR151 confirm inactive | GPR119 counter inactive
O=C1CCCC2=C1C(c1cccs1)N(C(=O)c1ccccc1)c1ccccc1N2 (configuration not stated)	none
O=C1c2ccc(Br)cc2C(=O)N1c1ccc([N+](=O)[O-])cc1Br	none
CN(Cc1cn(-c2ccccc2)nc1-c1ccc(Cl)cc1)C(=O)CCC(=O)O	GPR151 activ 5.6 | GPR151 confirm inactive | GPR119 counter inactive
COc1ccccc1-c1nnc(Nc2nc3ccc(SC)cc3s2)o1	none
CSc1ccc(NC(=O)Nc2c(C)n(-c3ccccc3)c(=O)n2C)cc1	GPR151 activ 6.5 | GPR151 confirm inactive | GPR119 counter inactive
C/C(CC(=O)Nc1ccccc1Br)=N\NC(N)=S	none
CC1=C(C(=O)Nc2ccccc2C)C(c2cccc([N+](=O)[O-])c2)C2=C(CCCC2=O)N1 (configuration not stated)	none
O=C(CS(=O)(=O)c1ccc(Cl)cc1)N1CCN(c2nc3ccccc3s2)CC1	none
O=C(NCc1cccc(C(F)(F)F)c1)c1cccc(NC2CCC(O)CC2)n1 (configuration not stated)	none
CCCCNC(=S)NNC(=O)C(=O)NNC(=S)NCCCC	GPR151 activ 6.4 | GPR151 confirm inactive | GPR119 counter inactive
COc1cccc(/C=N/NC(N)=S)c1	none
COc1ccccc1NC(=O)CCCc1nc(-c2ccc(C)cc2)no1	none
O=C(COc1ccc(F)cc1)Nc1cccc(C(=O)O)c1	GPR151 activ 6.5 | GPR151 confirm inactive | GPR119 counter inactive
Cc1cc(/C=C2/C(=N)N3C(=NC2=O)SN=C3S(C)(=O)=O)c(C)n1-c1ccccc1F	none
O=C(Nc1ccc2c(c1)OCO2)c1ccnc(NCCN2CCOCC2)c1	GPR151 activ 7.1 | GPR151 confirm inactive | GPR119 counter inactive
O=C(NC1CCN(Cc2ccccc2)CC1)C1CCN(c2ccc(Nc3ccc4ncccc4c3)nn2)CC1	none
CC(O)CNc1ncnc2ccc(I)cc12 (configuration not stated)	none
COC(=O)C1=C(C)N(C)C(=O)/C1=C\c1ccc(Cl)c(Cl)c1	none
O=C(/C=C/c1ccccc1[N+](=O)[O-])Nc1cccc(Br)c1	none
CCOc1ccccc1N(C)S(=O)(=O)c1ccc2[nH]cc(C(=O)N(CC)CC)c(=O)c2c1	GPR151 activ 5.9 | GPR151 confirm inactive | GPR119 counter inactive
CCOC(=O)c1c(NC(=O)CN2C(=O)NC3(CCCCCC3)C2=O)sc2c1CCCC2	none
Cc1cccc(C(C)C)c1NC(=O)CCS(=O)(=O)c1ccc2c(c1)SCC(=O)N2	GPR151 activ 5.5 | GPR151 confirm inactive | GPR119 counter inactive
OC(COc1ccccc1)CN(CCN(CC(O)COc1ccccc1)CC(O)COc1ccccc1)CC(O)COc1ccccc1 (configuration not stated)	none
Fc1ccccc1CN1CCCCCC1	none
Cc1ccc(Nc2nc(N3CCOCC3)nc3c2cnn3C)c(C)c1	GPR151 activ 5.4 | GPR151 confirm inactive | GPR119 counter inactive
O=C(COc1ccc(Cl)cc1)Nc1ccccn1	GPR151 activ 9.2, TEAD-YAP block 49 | GPR151 confirm inactive | GPR119 counter inactive
Ic1ccc(Nc2nc3nonc3nc2N2CCOCC2)cc1	none
CC1(C)CC(=O)C2=C(C1)N(N1CCOCC1)C(N)=C(C#N)C2c1cccc(Br)c1 (configuration not stated)	none
CN(C)c1nc2cc(F)ccc2cc1CN(Cc1ccco1)C(=O)c1cn2ccccc2n1	GPR151 activ 15.0 | GPR151 confirm inactive | GPR119 counter inactive
Cc1ccc(-n2c(-c3cccc([N+](=O)[O-])c3)n[nH]c2=S)cc1C	none
Cc1ccc(-c2cc(C(F)(F)F)n3nc(C(=O)NN4CCOCC4)cc3n2)cc1C	GPR151 activ 5.3 | GPR151 confirm inactive | GPR119 counter inactive
NC(=O)c1ccc(Nc2nccc(-c3ccc(Cl)cc3)n2)cc1	GPR151 activ 5.6 | GPR151 confirm inactive | GPR119 counter inactive
CCOC(=O)c1c(C)[nH]c(C(=O)CSc2nnnn2-c2ccc(Cl)cc2)c1C	none
